# Screens: PubChem, Buhrlage Lab, Dana-Farber Cancer Institute and Novartis Institutes for BioMedical Research (Cambridge, Mass)
# UCHL1 block: blocks human UCHL1 ubiquitin-rhodamine cleavage | purified UCHL1, Ub-rhodamine cleavage fluorescence | inhibition, % at 20 µM | actives 0.2% (n = 47,000)
# USP7 inh: blocks human USP7 ubiquitin-rhodamine cleavage; Q93009; purified USP7, Ub-rhodamine cleavage fluorescence; inhibition, % at 20 µM; actives 0.3% (n = 47,000)
# OTUD3 block: blocks human OTUD3 ubiquitin-rhodamine cleavage | inhibition, % at 25 µM | actives 0.7% (n = 47,000) | Q5T2D3 | purified OTUD3, Ub-rhodamine fluorescence, 2 h
# Target sequence (Q5T2D3 whole entry, looked up): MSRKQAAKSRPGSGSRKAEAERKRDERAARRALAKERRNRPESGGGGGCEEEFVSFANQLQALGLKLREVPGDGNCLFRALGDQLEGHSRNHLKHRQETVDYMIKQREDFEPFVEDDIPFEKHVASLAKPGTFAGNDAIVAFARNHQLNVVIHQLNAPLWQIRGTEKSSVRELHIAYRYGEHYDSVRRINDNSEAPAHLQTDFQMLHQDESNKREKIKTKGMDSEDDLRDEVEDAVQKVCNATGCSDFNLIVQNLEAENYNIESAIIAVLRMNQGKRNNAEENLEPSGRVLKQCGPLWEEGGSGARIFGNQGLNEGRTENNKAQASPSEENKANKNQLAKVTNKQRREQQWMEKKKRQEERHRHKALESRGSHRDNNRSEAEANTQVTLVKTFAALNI
# The depositor's hits bear a star; / = not tested or not shown. Compounds with a hit are over-represented: about 1.1% of the library has one in this group of screens. Cut-off read from the data, not from the text of the source: active = inhibition above about 30%; inactive = the rest.
SMILES,UCHL1 block,USP7 inh,OTUD3 block
CC1CCN(c2ccc3nnc(CCC(=O)NCC4CCN(Cc5ccc(F)cc5)CC4)n3n2)CC1,2,1,4
CC(=O)c1cccc(NC(=O)c2sc(-c3ccccc3)nc2C)c1,7,-7,8
Cc1nc(C(=O)NC2(O)C(=O)c3ccccc3C2=O)cs1,29,-94,5
CC1(C)CC(=O)C2=C(C1)Nc1ccccc1N(C(=O)C(F)(F)F)C2c1cccs1 (stereo not given),9,-3,3
CCC(=O)c1cn(CC(=O)NCCOc2ccc(Cl)cc2)c2ccccc12,-2,-4,-13
COCCN1C[C@@H]2C(=O)N(C)C3(CCN(C(=O)NCCc4ccc(OC)cc4)CC3)[C@@H]2C1,0,4,0
C=C1CCC2[C@](C)(CCC[C@]2(C)C(=O)OC)[C@H]1CCc1ccoc1CNC(CCSC)C(=O)O (stereo not given in full),-7,2,-8
CCc1ccc(NC(=O)Cc2nnc3cc(-c4nc(C)no4)ccn23)cc1,1,44*,15
CCCCCCCCCc1cc(OC(=O)c2c(CCCCCCCCC)cc(O)cc2O[C@@H]2O[C@H](CO)[C@@H](O)[C@H](O)[C@H]2O)cc(O)c1C(=O)O,84*,100*,101*
Cc1ccc(C(=O)Nc2c(C(=O)N3CCN(c4cccc(C)c4)CC3)[nH]c3ccccc23)cc1,0,-11,-49
COc1ccc2c(C)c(CCC(=O)N3CC[C@@]4(O)CCCC[C@H]4C3)c(=O)oc2c1C,-2,0,-2
COc1ccc([N+](=O)[O-])cc1NC(=O)COC(=O)c1ccc2[nH]c3c(c2c1)CCCC3,11,12,62*
O=C(O)c1cccc2nc(-c3cccc4ccccc34)cnc12,-31,-39,-85
CCOC(=O)C1CCN(Cc2cc(=O)oc3cc(O)c(O)cc23)CC1,76*,52*,85*
Cc1ccc2[nH]cc(S(=O)(=O)c3cc(F)cc(F)c3)c(=O)c2c1,28,36*,7
COc1ccc(OC)c(NC(=O)c2sc(-c3ccccc3)nc2C)c1,8,-12,48*
Oc1ccccc1CNc1nc2ccccc2n1CCN1CCCCC1,-1,-10,-4
Cc1ccc(-n2nc(C(=O)NC3CCCCC3)c3ncn(C)c(=O)c32)cc1,-2,1,-8
CCCCCCCC/C=C\CCCCCCCC(=O)O,1,5,-2
COc1cccc(NC(=O)CCc2nnc3n(CCCOC(C)C)c(=O)c4ccccc4n23)c1,4,/,37*
COc1ccc(CNC(=O)c2ccc3ncnc(N4CCCC4)c3c2)cc1,2,-2,1
CCOc1ccccc1C1CC(=O)Nc2ccc3ccccc3c21 (stereo not given),89*,8,5
CC(=O)c1cccc(NS(=O)(=O)c2cc(-c3nc(C)cs3)n(C)c2C)c1,1,0,-9
O=C(Nc1ccccc1-c1nc2ccccc2[nH]1)c1ccc(Br)cc1,-3,2,-4
O=C(Nc1ccccc1-c1nc2ccccc2[nH]1)c1sc2ccccc2c1Cl,3,32*,-8
SMILES,UCHL1 block,USP7 inh,OTUD3 block
CCCCCCCC(=O)c1c(O)cc(O)cc1CC(=O)O,-7,-13,-2
CS(=O)(=O)c1cccc(C(=O)Nc2sc3c(c2C(N)=O)CCCC3)c1,1,7,8
Cc1cc(N2CCN(c3ncccn3)CC2)nc2ccc(NC(=O)Cn3nc([N+](=O)[O-])c(Br)c3C)cc12,7,10,44*
COc1ccccc1CC(=O)N(C)C(c1ccccc1)c1ccccc1,3,1,35*
COc1cc(C(=O)OCc2csc(-c3ccccc3)n2)cc(Cl)c1OC,3,0,8
O=C(COC(=O)c1cc(Cl)c2c(c1)OCO2)Nc1ccc2[nH]c(=O)[nH]c2c1,2,-35,31*
O=C(NCCCc1nc2ccccc2n1Cc1c(F)cccc1Cl)c1ccco1,0,-129,6
Cc1cc(C)c(NC(=O)CSc2nc3nccnc3c(=O)n2Cc2ccccc2Cl)c(C)c1,3,2,31*
CC(CNC(=O)c1nc(-c2ccc3c(c2)OCC(=O)N3C)no1)c1ccccc1 (stereo not given),7,5,10
COc1ccccc1NS(=O)(=O)c1cc([N+](=O)[O-])ccc1NCC1COc2ccccc2O1 (stereo not given),8,9,4
CC(=O)c1ccc(NC(=O)CSc2nc(-c3ccccc3)nc3c2COC(C)(C)C3)cc1,2,10,31*
N[C@@H]1C[C@@H](Oc2cccnc2)[C@H](O)[C@H]1N1CCCCC1,0,0,-2
NC(=O)c1nc(-c2ccccn2)nc2c1[nH]c(=O)n2-c1ccc2c(c1)OCO2,3,6,45*
Cc1ccc(NC(=O)Nc2ccc(C)n(CC(=O)Nc3cccc(C)c3)c2=O)cc1,-1,31*,0
Cc1c(C(=O)N2CCN(c3ccc(F)cc3)CC2)oc2c1C(=O)CC(C)(C)C2,10,15,-8
Cc1cccc(CCNC(=O)c2ccc(CNS(=O)(=O)c3ccc(F)cc3)cc2)c1,0,4,-1
O=C(N[C@@H]1C[C@@H](Oc2cccc(F)c2)[C@H](O)[C@H]1O)c1ccccc1,1,1,4
c1ccc2c(-c3nc(C4CC4)no3)nnc(NCc3ccncc3)c2c1,1,-3,6
COc1ccccc1N(C(=O)Nc1ccccc1)C1=NCCC1,8,-2,7
Cn1nccc1C(=O)N1CCCCC1c1ncc(Cc2ccc(Cl)cc2)o1 (stereo not given),1,-12,35*
O=C(NC1CCC1)c1ncn2c1CN(CC1CC1)S(=O)(=O)c1ccccc1-2,0,2,5
N=C1C(c2nc3ccccc3s2)=C(O)CN1Cc1ccc(F)cc1,-3,3,-1
CN(C)C=NC(=O)C(=O)Nc1ccc(Cl)cc1Cl,-4,0,-2
CC(C)Oc1ccc(C(=O)Nc2ccccc2F)cc1,-1,-1,-3
Cc1ccc(S(=O)(=O)NCc2ccc(C(=O)NCCc3ccc(S(N)(=O)=O)cc3)cc2)cc1,3,21,77*
O=C1c2c(O)ccc(O)c2C2(Oc3cccc4cccc(c34)O2)C2OC12 (stereo not given),45*,6,68*
COc1cccc(NC(=O)Cn2cc(C(=O)C3CC3)c3ccccc32)c1,5,6,9
CCOc1cccc(-c2noc(-c3nn(-c4cccc(C)c4)ccc3=O)n2)c1,8,-2,0
CC1(C)Cc2nc(-c3ccccc3)nc(SCC(=O)Nc3ccccc3)c2CO1,0,4,0
